Our source for the outcome values is PubChem BioAssay (EPA / NIEHS).

Each structure is given as a SMILES string. Records with an inconclusive call do not appear. Calls of active or inactive are those of the source. Rule for the calls: active = hit-call score of the fitted dose curve at least 0.9, where 1 is the maximum; inconclusive = response in the unintended direction; inactive = score below 0.9.

Read-out in this experiment: alkyl and aryl transferase (GSTA2), GSTA2 (gene 2939)
Description: CLD_GSTA2_6hr: CellzDirect (CLD) Gene Expression Assay for alkyl and aryl transferase (GSTA2) at 6 hours (AID 2283666). The method, then:
CLD_6hr is a cell-based, multiplexed-readout assay that uses hepatocyte, a human liver primary cell, with measurements taken at 6 hours after chemical dosing in a 96-well plate.CLD_GSTA2_6hr is one of 16 assay component(s) measured or calculated from the CLD_6hr assay. It is designed to make measurements of mRNA induction, a form of inducible reporter, as detected with chemiluminescence signals by Quantitative Nuclease Protection Assay (qNPA) technology.Data from the assay component CLD_GSTA2_6hr was analyzed at the endpoint, CLD_GSTA2_6hr, in the positive analysis fitting direction relative to DMSO as the negative control and baseline of activity. Using a type of inducible reporter, gain-of-signal activity can be used to understand changes in the reporter gene as they relate to the gene GSTA2. Furthermore, this assay endpoint can be referred to as a primary readout. To generalize the intended target to other relatable targets, this assay endpoint is annotated to the transferase intended target family, where subfamily is alkyl and aryl transferase.
Human hepatocyte cultures were treated daily for two consecutive days with fresh dosing solutions containing appropriate concentrations of the 320 ToxCast chemicals (chemical identities were blinded to CellzDirect and other ToxCast collaborators), vehicle control (0.2% DMSO), and positive control inducers as summarized in Table 1. Due to the large number of treatment groups and chemicals examined, the ToxCast chemicals were divided into two groups (spanning two independent cultures of hepatocytes from separate donor preparations (Hu778: ToxCast plates 1 and 2; Hu776: ToxCast plates 3 and 4). Each preparation of human hepatocyte cultures was treated with respective vehicle control, medium only control, set of six positive controls/reference chemicals for the five hepatic receptor pathways, and a subset of eight of the ToxCast chemicals (indoxacarb, pyrithiobac-sodium, norflurazon, cyhalofop-butyl, methomyl, thiram, acetochlor, and propiconazole). These replicate data, coupled with internal replicates designed within the blinded ToxCast chemical library, provided additional data to evaluate interindividual differences between hepatocyte preparations and their potential impact on chemical profiles.Cell morphology and integrity were evaluated using phase-contrast microscopy as an indicator of hepatocyte cell health (Tyson & Green, 1987). Cultures for each treatment group (i.e., media, vehicle [0.2% DMSO], positive control inducers [multiple concentrations], and the ToxCast chemicals [multiple concentrations]) were observed and cell morphology was assessed relative to vehicle control cultures at each harvest time point (0, 6, 24, or 48 h). […] Images were evaluated at the conclusion of the study to assess changes in cell integrity and account for the effects of chemical exposure on uncharacteristic changes in concentration-dependent gene expression profiles. The results from these determinations of apparent cytotoxicity were annotated (yes/no) alongside the corresponding qNPA data for reference.At the conclusion of each treatment period, hepatocyte cultures (96-well) were washed with 1 volume of HBSS, lysed by addition of 25 ul ArrayPlate lysis buffer (HTG, Tucson, AZ), and 70 ul/well of Denaturation Oil, denatured by incubation at 95C for 10 min, and frozen at approximately -70C until analysis by nuclease protection assay (qNPA) (Roberts et al., 2007). For qNPA analysis, cell lysates were thawed at 50C for approximately 30 min, qNPA probes were added, and samples were incubated at 95C for 10 min to begin the detection process by denaturing the target RNA, dissociating the duplexes and secondary structure hybridization. At the conclusion of the hybridization period, S1 nuclease reagent was added to each sample to digest all nonprotected nucleotides at 50C for 60-90 min. […]
On to `O=C(NC(=O)c1c(F)cccc1F)Nc1ccc(OC(F)(F)C(F)OC(F)(F)F)c(Cl)c1` (stereo not given), for which the molecule was classed as inactive.

Turning to `O=C(Nc1ccccc1)Nc1cnns1`, the call was inactive.

Take `O=C(O)CCCOc1ccc(Cl)cc1Cl`: the result was inactive.

Regarding `CCc1ccc(C(=O)NN(C(=O)c2cc(C)cc(C)c2)C(C)(C)C)cc1`, the result was inactive.

Regarding `Oc1cc(Cl)ccc1Oc1ccc(Cl)cc1Cl`, the molecule was called inactive.

Turning to `CCC(C)(C)C(=O)OC1=C(c2ccc(Cl)cc2Cl)C(=O)OC12CCCCC2`, the molecule was called inactive.

Consider `CCOc1nc(NC)nc(NC(=O)NS(=O)(=O)c2ccccc2C(=O)OC)n1`, for which the result was inactive.

For `C[C@H]1[C@H](c2ccc(Cl)cc2)SC(=O)N1C(=O)NC1CCCCC1`, the call was inactive.

Take `C#CCN1C(=O)COc2cc(F)c(N3C(=O)C4=C(CCCC4)C3=O)cc21`: the molecule was called inactive.

Take `CCCN(CCC)c1c([N+](=O)[O-])cc(C(F)(F)F)cc1[N+](=O)[O-]`: the outcome was inactive.

Consider `[2H]C1([2H])[n+]2ccccc2-c2cccc[n+]2C1([2H])[2H]`, for which the call was inactive.

With `CC1(C)C(C=C(Cl)Cl)C1C(=O)OC(C#N)c1ccc(F)c(Oc2ccccc2)c1` (stereo not given), the call was inactive.

As to `COC(=O)c1ccccc1S(=O)(=O)NC(=O)N(C)c1nc(C)nc(OC)n1`, the call was inactive.

Turning to `CC(C)OC(=O)Nc1cccc(Cl)c1`, the molecule was classed as inactive.

As to `CC(C)(C)C(O)/C(=C\c1ccc(Cl)cc1Cl)n1cncn1` (stereo not given), the molecule was classed as inactive.

As for `Oc1ccc(Cl)cc1Cc1ccccc1`, the call was inactive.

For `COC(=O)c1ccccc1CS(=O)(=O)NC(=O)Nc1nc(OC)cc(OC)n1`, the result was inactive.

In the case of `CNC(=O)Oc1cccc(N=CN(C)C)c1`, the outcome was inactive.

`CC1(c2ccc(Oc3ccccc3)cc2)OC(=O)N(Nc2ccccc2)C1=O` (stereo not given): the molecule was called inactive.

In the case of `CCS(=O)(=O)c1cccnc1S(=O)(=O)NC(=O)Nc1nc(OC)cc(OC)n1`, the result was inactive.

On to `CC(C)(C)C(O)C(Oc1ccc(Cl)cc1)n1cncn1` (stereo not given), for which the result was inactive.

Consider `O=[N+]([O-])/N=C1\NCCN1Cc1ccc(Cl)nc1`, for which the call was inactive.

`CCOCN(C(=O)CCl)c1c(C)cccc1CC`: the outcome was inactive.

On to `CCN(CC)C(=O)SCc1ccc(Cl)cc1`, for which the call was inactive.

`ClC1C(Cl)C(Cl)C(Cl)C(Cl)C1Cl` (stereo not given): the outcome was inactive.

Take `CCOC1Oc2ccc(OS(C)(=O)=O)cc2C1(C)C` (stereo not given): the molecule was called inactive.

Regarding `CNC(=O)CSP(=S)(OC)OC`, the call was inactive.

Take `CN1CSC(=S)N(C)C1`: the molecule was called inactive.

For `Clc1ccccc1-c1nnc(-c2ccccc2Cl)nn1`, the molecule was classed as inactive.

As to `O=[N+]([O-])c1c(Cl)c(Cl)c(Cl)c(Cl)c1Cl`, the molecule was called inactive.

Consider `O=C(O)COc1ccc(Cl)cc1Cl`, for which the molecule was classed as inactive.

Consider `CCC(C)(NC(=O)c1cc(Cl)c(C)c(Cl)c1)C(=O)CCl` (stereo not given), for which the result was inactive.

Turning to `OCCOc1ccccc1`, the molecule was called inactive.

For `N#CN`, the result was inactive.

For `N#Cc1c(Cl)c(Cl)c(Cl)c(C#N)c1Cl`, the result was inactive.
